Screens from PubChem.
Most compounds without a hit are left out; they make up all but 2.1% or so of the library.
aSyn 5UTR inh: MLPCN primary screen, SNCA 5' untranslated region; alpha-synuclein 5'UTR reporter, inhibitor activity; 300,000 compounds, 0.82% hits; inhibition, % (tested at 7.5 µM); in the data active = inhibition above about 60%;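 also: H4 neuroglioblastoma cells stably carrying SNCA 5'UTR luciferase fusion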
BaF3 parental: parental Ba/F3 cell viability inhibition, counter-screen for JAK2V617F inhibitor project, murine pro-B, CellTiter-Glo luminescence. CellTiter-Glo ATP luminescence. inhibition, % at 5.6 µM. 220,000 compounds, 1.1% hits. AID 1486, 2009;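 active = inhibition above a per-campaign cutoff, the mean inhibition of all tested compounds plus 3 SD, cut at about 27% in these data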
Ba/F3 V617F tox: reduced viability of JAK2V617F-dependent Ba/F3 cells, primary screen, JAK2V617F inhibitor project, cell-based, Ba/F3 EpoR-JAK2V617F, luminescence | 220,000 compounds, 1.1% hits | inhibition, % at 5.6 µM | ATP luminescence;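 active = inhibition above the campaign mean plus 3 SD over all tested compounds, cut at about 24% in these data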;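 also: cytokine-independent growth of Ba/F3 cells driven by EpoR plus mutant JAK2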
APP transl inh: inhibitors of APP translation via 5'UTR reporter, primary screen, APP 5'UTR luciferase, SH-SY5Y cells | SH-SY5Y APP 5'UTR-luciferase reporter, luminescence | inhibition, % at 2 µM | 190,000 compounds, 0.82% hits | AID 1285, 2008;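 active = inhibition above a set limit, derived from the sample mean plus 3 SD, cut at about 45% in these data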
KLF5 inh: KLF5 expression inhibitors, primary screen, DLD-1 cells, luminescence | DLD-1 KLF5 promoter-luciferase reporter | inhibition, % at 5 µM | 290,000 compounds, 0.23% hits | AID 1700, 2009;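 active = inhibition above a per-plate limit of that plate's mean compound inhibition plus 3 SD, cut at about 60% in these data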;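 also: higher means less KLF5 promoter-driven luciferase light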
IEC-6 tox: cytotoxicity in IEC-6 intestinal epithelial cells, primary screen, cytotoxicity control for KLF5 inhibitor project, cell-based, luminescence; IEC-6 cytotoxicity, luminescence viability; inhibition, % at 5 µM; 290,000 compounds, 0.78% hits
IEC-6 tox confirm: cytotoxic compounds in IEC-6 epithelial cells, confirmation, cytotoxicity control, cell-based, luminescence. 1,900 compounds, 63% hits. inhibition, % at 5 µM. IEC-6 rat intestinal epithelial viability. AID 1907, 2009. shares compounds with IEC-6 tox
A number is an active result; i = inactive; nt = no result given. Rule as the data show it, unless noted: active = inhibition above about 22%; inactive = the rest.

SMILES	aSyn 5UTR inh	BaF3 parental	Ba/F3 V617F tox	APP transl inh	KLF5 inh	IEC-6 tox	IEC-6 tox confirm
Cc1cccc(C)c1NC(=O)Cn1cnc2c(=O)n(C)c(=O)n(C)c21	i	i	i	i	i	i	nt
CCc1ccccc1N(CC(=O)NC(C)C)C(=O)CCC(=O)Nc1nccs1	i	nt	nt	nt	i	i	nt
CCC1(c2ccccc2)NC(=O)N(CC(=O)Nc2ccc(S(=O)(=O)Nc3ncccn3)cc2)C1=O (configuration not stated)	i	nt	nt	nt	nt	nt	nt
COc1ccc(C(NC(=O)c2c(F)c(F)c(F)c(F)c2F)c2ccccc2)cc1 (configuration not stated)	i	i	i	i	i	27	i
Cc1ccc(CNC(=O)CCc2cn(C)c3ccccc23)cc1	i	nt	nt	nt	i	i	nt
O=C(CCCl)Nc1nc2c(s1)CCc1ccccc1-2	i	nt	nt	nt	i	30	i
Cc1ccc(S(=O)(=O)N(C)c2ccc(OCC(=O)NCC3(N(C)C)CCCCC3)cc2)cc1	i	nt	nt	nt	nt	nt	nt
N#CC1=C(N)Oc2cc(N)ccc2C1c1cccc(F)c1 (configuration not stated)	i	nt	nt	nt	i	51	42
CCOc1cc(S(=O)(=O)NCc2ccncc2)ccc1Cl	i	84	64	i	i	24	i
Cc1cccc2cc3c(nc12)SC(=NCC1CCCO1)N(Cc1ccco1)C3 (configuration not stated)	i	i	i	i	i	88	i
Cc1ccc(NC(=S)N(CCCN2CCOCC2)Cc2ccco2)cc1C	nt	i	i	i	i	i	nt
Cc1ccc2c(CNCc3ccccc3)cc(=O)oc2c1	i	nt	nt	nt	i	28	29
COc1ccc(C)cc1NC(=O)c1nnn(Cc2cc(C)ccc2C)c1N	i	i	i	i	i	i	nt
CN(C)S(=O)(=O)Oc1ccc(C(=O)Nc2ccc([N+](=O)[O-])cc2)cc1	i	i	i	i	i	i	nt
Cc1ccc2[nH]c3c(=O)n(CC(=O)Nc4ccccc4N4CCN(C)CC4)ncc3c2c1	i	nt	nt	nt	i	i	nt
COc1ccc(COC(=O)c2ccc(Br)c(S(=O)(=O)N3CCOCC3)c2)cc1F	i	nt	nt	nt	nt	nt	nt
CC[n+]1c(/C=C/N(C)c2ccccc2)n(-c2ccccc2)c2ccc(-c3nc4ccccc4s3)cc21	120.4	nt	nt	nt	i	58.5	i
CN(C(=O)c1ccccc1C(=O)OCC(=O)c1ccc(Br)cc1)c1ccccc1	i	nt	nt	nt	nt	nt	nt
O=C(O)c1ccc(N/N=C/c2ccc(-c3ccc(Br)cc3)o2)cc1	i	nt	nt	nt	i	28	28
CN(C(=O)CN1C(=O)C2C3CC(C(Br)C3Br)C2C1=O)C1CCCCC1 (configuration not stated)	i	nt	nt	nt	i	i	nt
Cc1nnc(NC(=O)c2ccc(S(=O)(=O)N3CCc4ccccc4C3)cc2)o1	i	i	i	i	i	i	nt
Cc1ccc(N/N=C(\Cc2nc3ccccc3[nH]2)c2ccccc2)cc1	nt	i	i	92	i	55	61
O=C(NCc1cccnc1)c1ccc(NC(=O)c2ccc([N+](=O)[O-])cc2)cc1	i	nt	nt	nt	i	87	59
Cc1ccc(NS(=O)(=O)c2ccc(-c3cnc(C4CC4)o3)cc2)cc1	i	nt	nt	nt	i	56	32
COc1ccc(-n2ncc3c(N4CCN(c5cccc(C)c5C)CC4)ncnc32)cc1	i	nt	nt	nt	i	i	nt
O=S(=O)(Nc1cccc2cccnc12)c1ccccc1	i	nt	nt	nt	i	102.5	98.1
COc1ccc(-[n+]2c(C)cc(/C=C3\Sc4ccccc4N3C)cc2C)cc1	i	97	101	83	i	32	65
COc1cc(CN2CCN(CC#Cc3ccccc3)CC2CCO)cc(OC)c1 (configuration not stated)	i	nt	nt	nt	i	i	nt
